Screens (PubChem BioAssay)
Only some compounds are listed: those with a hit (about 5.4% of all), similar ones and a draw of the others.
DAX1 inh = inhibits human nuclear receptor DAX1. HEK293 Gal4-DAX1 luciferase reporter, luminescence. actives 0.99% (n = 340,000). P51843. inhibition, % at 6.75 µM. AID 504766;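 active means inhibition above the mean over all tested compounds plus 3 SD, cut at about 4.2% in these data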;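 further: inhibition shows as a rise in luminescence from relieved DAX1 repression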
Target sequence (P51843 207-470 limits assumed): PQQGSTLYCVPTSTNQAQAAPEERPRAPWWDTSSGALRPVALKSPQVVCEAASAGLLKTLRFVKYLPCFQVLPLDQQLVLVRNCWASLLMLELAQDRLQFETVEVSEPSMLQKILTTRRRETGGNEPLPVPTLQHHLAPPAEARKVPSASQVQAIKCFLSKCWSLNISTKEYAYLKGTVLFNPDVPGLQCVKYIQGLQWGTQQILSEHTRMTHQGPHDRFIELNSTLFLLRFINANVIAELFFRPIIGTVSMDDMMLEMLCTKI
GAA850 FXN act = activators of GAA850 frataxin (FXN) promoter. HEK293 lucGAA850 FXN promoter luciferase reporter, 24 h; percent of 10 µM SAHA response. AID 540364. actives 0.56% (n = 360,000). activation, % at 6 µM;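 active means activation above the average of all compounds screened plus 3 SD, cutoff fixed separately per campaign, cut at about 7.5% in these data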
HSF1 inhib = HSF1 inhibition; NIH3T3-HGL HSE-luciferase, MG132-induced, luminescence 8 h; active compounds read low; actives 0.77% (n = 300,000); AID 2098; activity change, negative = inhibition, % at 7.5 µM (by protocol);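 active means more than half of replicate wells show activity change below -50%, luminescence cut by over half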;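 further: luciferase reports HSF-1 transcriptional activity via heat shock element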
AHR activator = activates the human aryl hydrocarbon receptor. AHR-responsive luciferase reporter cells, luminescence. activation, % at 5 µM. actives 2.5% (n = 320,000); in the data active means activation above about 47%
HSF-1 act = increases HSF-1 driven luciferase reporter signal; NIH3T3-HGL HSF-1 luciferase reporter, MG132, 8 h; 100% = twice DMSO control signal; actives 1.7% (n = 300,000); activation, % at 9 µM;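 active means mean replicate activation of at least 50% with a set share of replicates each reaching 50%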
Of the large screens only hits and unclear results are named; the others gave an inactive call.

COCC(=O)Nc1cc(Cl)ccc1C	none
CCc1c(C(=O)Nc2nnc(C3CC3)s2)csc1C	AHR activator 67
c1ccc2c(c1)-c1cccc3c1c-2cc1ccccc13	AHR activator 102 (no result: DAX1 inh, GAA850 FXN act, HSF1 inhib, HSF-1 act)
CCOC(=O)c1ccc(NC(=O)N2CCN(S(C)(=O)=O)CC2)cc1	HSF1 inhib -53
c1ccc(-c2cn3ccccc3n2)cc1	none (no result: HSF1 inhib, AHR activator, HSF-1 act)
Cc1[nH]c2ccccc2c1/C=N/Nc1nc2ccccc2[nH]1	AHR activator 143, HSF-1 act 403 (no result: DAX1 inh)
O=C(O)CCn1[nH]c(=O)ccc1=O	HSF-1 act 58
CCN1C/C(=C/c2ccc(N3CCOCC3)cc2)C(=O)/C(=C/c2ccc(N3CCOCC3)cc2)C1	none
O=C(OCn1ncc(Br)c(Br)c1=O)c1ccc(F)cc1	HSF1 inhib -94
Cc1nc(Nc2ccc(C(=O)O)cc2)nc(Nc2ccc(C(=O)O)cc2)c1[N+](=O)[O-]	none
CCOC(=O)c1cccc(NC(=O)CSc2nc(N)cc(N)n2)c1	HSF-1 act 55.2
CN1CCN(C(=O)c2ccccc2-c2ccccc2C(=O)O)CC1	none
COc1ccc(C(=O)N/N=C/c2ccccn2)cc1OC	none
O=C(COC(=O)c1ccccc1)c1ccc(Br)cc1	HSF-1 act 58
COc1ccc(OC)c(NC(=O)c2sc3ncnc(N4CCN(c5ccccn5)CC4)c3c2C)c1	none
CCOc1ccc(-c2nc(CN3CCCCC3CCn3cccn3)c(C)o2)cc1 (centres undefined)	none
CC(=O)NC12CC3CC(C1)CC(C(=O)OCC(=O)c1cc(C)n(C)c1C)(C3)C2	none (no result: HSF1 inhib, HSF-1 act)
N#C/C(=C\c1c[nH]c2ccccc12)C(=O)NC1CCCC1	AHR activator 64
COc1ccc(C(=O)N/C(=C\c2cn(C)c3ccccc23)C(=O)NCCN2CCOCC2)cc1OC	none
O=[N+]([O-])c1ccc(O)c(/C=N\N=C2c3ccccc3-c3ccccc32)c1	AHR activator 47
CCCCNC(=S)N(CCN(CC)CC)Cc1cc2cc3c(cc2[nH]c1=O)OCCO3	DAX1 inh 4.3
CCOc1ccccc1NC(=O)CSc1nc(=O)n(CCCN2CCOCC2)c2c1CCCC2	none
COc1ccccc1CCn1c(N)cc(=O)[nH]c1=O	AHR activator 53
CCOC(=O)NCc1ccccc1	none
O=C(C=Cc1ccc2c(c1)OCO2)c1ccccc1	none (no result: HSF1 inhib, AHR activator, HSF-1 act)
O=C(NC(=S)N(CCc1ccccc1)CCc1ccccc1)c1ccco1	HSF-1 act 68
Fc1ccc(OCc2nc3ccccc3s2)cc1	none
COc1ccc(NC(=O)c2cccnc2)cc1OCC(C)C	AHR activator 51
Fc1cccc(/C=N/Nc2nc3ccccc3[nH]2)c1	none (no result: DAX1 inh, GAA850 FXN act)
CCC(C)n1c(SC(C)C#N)nc2ccccc2c1=O (centres undefined)	HSF1 inhib -85
Cc1ccc2nc(-c3ccc(NC(=S)NCC(C)(C)CN(C)C)cc3)sc2c1	DAX1 inh 13 (no result: HSF1 inhib, AHR activator, HSF-1 act)
Cc1ccc(C(=O)N2CCN(S(=O)(=O)c3ccccc3[N+](=O)[O-])CC2)o1	none
CC(=O)N1CCc2c(sc(NC(=O)c3ccc([N+](=O)[O-])o3)c2C#N)C1	none (no result: AHR activator)
CCOC(=O)c1ccccc1NC(=O)c1ccc2c(SCC(=O)O)c3c(nc2c1)CCCC3	HSF1 inhib -77
Cc1cccc(C(=O)Nc2ccc(C(=O)/C=C/c3cccnc3)cc2)c1	GAA850 FXN act 15, HSF-1 act 163
Cn1c(/C=C/c2ccc(Br)cc2)nc2ccccc2c1=O	HSF-1 act 61.5
O=[N+]([O-])c1cccc(/C=N/n2cnnc2)c1	DAX1 inh 6.3
O=C(/C=C/c1cccc([N+](=O)[O-])c1)NC(=S)Nc1ccc(CN2CCOCC2)cc1	HSF-1 act 136
CC(C)c1ccc(/C=N/n2nnnc2Nc2ccccc2)cc1	HSF-1 act 55
Cc1ccc(C2=NN=C(NC(=O)CSc3nnc4c5ccccc5n(C)c4n3)SC2)cc1	AHR activator 77
COc1cc2c(cc1OC)C(c1ccccc1)N(C(=O)c1cccc(S(C)(=O)=O)c1)CC2 (centres undefined)	none
Cc1ccsc1C(=O)OCc1nc2ccccc2c(=O)[nH]1	AHR activator 56
CN1C(=O)[C@H]2[C@@H](c3ccc(C(F)(F)F)cc3)N[C@]3(CCCN(Cc4cccn4C)C3=O)[C@H]2C1=O	none (no result: HSF1 inhib, AHR activator, HSF-1 act)
CCCCCCCCNc1ccccc1S(=O)(=O)NCc1ccccc1	none (no result: HSF1 inhib, AHR activator, HSF-1 act)
O=C(Nc1nc2c(Cl)cccc2s1)C1CC1	AHR activator 55
CCc1ccc2[nH]c(C(=O)Nc3ccc(Br)c(C)n3)cc2c1	none (no result: AHR activator)
CC(C)c1ccc(NC(=O)COC(=O)C2CC3C=CC2C3)cc1 (centres undefined)	none (no result: HSF1 inhib, HSF-1 act)
COc1cc(OC)cc(C(=O)Nc2cc(NC(=O)c3ccco3)ccc2OC)c1	AHR activator 55
CC(Oc1ccccc1)C(=O)Nc1ccccc1O (centres undefined)	AHR activator 49
COC(=O)c1sc(NC(=O)c2ccc([N+](=O)[O-])o2)c(C#N)c1C	DAX1 inh 4.7
N#CC(C#N)=C/C=C(\Nc1ccc(Cl)cc1)c1ccc(Cl)cc1	AHR activator 120
O=S(=O)(Cc1nc2ccccc2s1)c1ccccc1	HSF-1 act 59
CCc1c(C)sc(NC(=O)C2CCCCC2C(=O)O)c1C(N)=O (centres undefined)	none
COc1ccc(NC2=Nc3ccccc3N3C2=Nc2c(c(C)nn2-c2ccc(C)cc2)C3c2cccnc2)cc1 (centres undefined)	HSF1 inhib -81
Nc1nc(NCC2CCCO2)nc(Nc2ccc(F)cc2)c1[N+](=O)[O-] (centres undefined)	AHR activator 76
COc1cccc(C(=O)NCc2ccc3c(c2)OCO3)c1OC	none (no result: AHR activator)
CSc1cnc2c(=O)n(C)c(=O)[nH]c2n1	none
Nc1nc(Br)c2ccccc2c1-c1ccccc1	none
CCOC(=O)c1nn(-c2ccc(Cl)cc2C)ccc1=O	none
CNC(=S)N/N=C/c1c(C)cccc1Cl	none
CCN(CC)CCNc1cc(C)c(C#N)c2nc3ccccc3n12	AHR activator 48
COc1ccc(C2=NN(c3ccccc3)C(c3ccc(OC)c(OC)c3)C2)cc1 (centres undefined)	HSF-1 act 71
CCNC(=O)C1(C)CCN(C(=O)C(c2ccccc2)c2ccccc2)C1 (centres undefined)	none (no result: DAX1 inh, HSF1 inhib, AHR activator, HSF-1 act)
COc1cc(NC(=O)c2cccc(C)c2)ccc1NC(=O)c1cc2ccccc2o1	none
CN(C(=O)c1ccc(NC(=O)Cc2ccc(NC(=O)C3CCCN(C(=O)C4CC4)C3)cc2)cc1)C1CC1 (centres undefined)	none (no result: HSF1 inhib, HSF-1 act)
COc1cc(C)c(C(=O)Oc2cc(C)c(C(=O)O)c(O)c2C)c(O)c1C(=O)O	none
CC1(C)CC(=O)C=C(c2cccc(O)c2)C1	none (no result: HSF1 inhib, HSF-1 act)
Nc1c(C(=O)N/N=C/c2ccc(Cl)cc2)cnn1-c1ccccc1	none
Cc1sc2nc(-c3cccnc3)nc(Cl)c2c1-c1ccccc1	DAX1 inh 4.3
Cc1nc(C)n(C(C)CC(=O)O)n1 (centres undefined)	none
CC(=O)N1CCC2(CC1)NC(=O)N(c1ccccc1)N2	HSF-1 act 59
Cc1cc2c(=O)n(Cc3ccco3)c(SCC(=O)c3ccc(Cl)s3)nc2s1	HSF-1 act 78
COc1ccc(NC(=O)c2sccc2C)cn1	HSF-1 act 70
